TDP1 cell noCPT: qHTS for Inhibitors of human tyrosyl-DNA phosphodiesterase 1 (TDP1): qHTS in cells in absence of CPT; DT40 Tdp1-/- hTDP1 cells, no CPT, ATP luminescence, 48 h; Potency, µM (titrated, usually from 46.2 µM), inactives show at the top dose activity change, negative = growth inhibition, actives largely listed as inhibitors; hit rate 15% among 420,000; note: potency is the fitted concentration of half-maximal effect; nearly all actives have a fitted effect of over 55% in size
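Compound effects on proliferation are scored in DT40 Tdp1-/-;hTDP1 cells in the absence of CPT. ATP levels (CellTiter-Glo luminescence) are recorded after a ≥48 hr, 37 °C incubation.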
IL1B secr inh: inflammasome signaling inhibition, IL-1 beta readout. hit rate 4.7% among 360,000. activity change, % at 57.5 µM. THP-1 LPS/ATP IL-1B secretion, AlphaLISA, 16 h; active compounds read low; in the data active = activity change below about -50%; inconclusive = mostly about -30% to -49%
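Secreted IL-1B measured by AlphaLISA bead assay after 16 h compound exposure of THP-1 cells; compounds (final up to 57.5 uM) added 1 h before LPS (250 ng/mL) and ATP (1.25 mM) stimulation; lower signal means less secretion.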
HT1080NT lethal: kills 2HG-producing HT-1080-NT fibrosarcoma cells. Potency, µM (top dose mostly 46.1 µM), inactives show at the top dose activity, negative = less viability, usual class: cytotoxic. AID 686970. hit rate 1.6% among 360,000. HT-1080-NT fibrosarcoma viability, CellTiter-Glo ATP luminescence, 48 h;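 note: NT is the 2HG producing partner of a matched IDH1 knockdown line; potency is the fitted concentration of half-maximal effect; 0% = DMSO-treated cells and -100% = media-only wells without cells; nearly all actives have a fitted effect of over 55% in size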
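Fibrosarcoma NT cells, 750 per well in 5% FBS RPMI, were exposed to compound for 48 hours. Viability: CellTiter-Glo luminescence.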
TDP1 cell CPT: DT40-hTDP1 cell growth loss with CPT; chicken DT40 Tdp1-/-;hTDP1 cells + 20 nM CPT, ATP luminescence, 48 h; Potency, µM (doses to about 46.2 µM), for the others: at the highest dose activity change, negative = growth inhibition, usual class: inhibitors; hit rate 12% among 420,000; AID 686979; note: potency is the fitted concentration of half-maximal effect; nearly all actives have a fitted effect of over 55% in size
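Chicken DT40 Tdp1-/- cells complemented with human TDP1, 400 cells/well, exposed to compounds plus 20 nM camptothecin for at least 48 h at 37 C; viability read as ATP content by CellTiter-Glo luminescence.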
HT1080 IDH1KD tx: kills HT-1080 cells with IDH1 knockdown | AID 686971 | hit rate 2% among 360,000 | Potency, µM (highest dose often 46.1 µM), inactives show at the highest dose activity, negative = toxicity, most hits filed as cytotoxic | HT-1080 IDH1 knockdown viability, ATP luminescence, 48 h;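 note: potency is the fitted concentration of half-maximal effect; 0% = DMSO wells and -100% = cell-free medium wells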
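Cytotoxicity counter-line: IDH1KD HT-1080, 48 h, CellTiter-Glo. Curves classed by r2, magnitude and activity.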
Numbers without * were called inactive; [ ] = dose if it differs, or a comment. A selection: hits, their analogues and other compounds. The true share with any hit is near 19%. Unless noted, calls come from the whole dose curve; as a rule, active = well fitted curve in the direction sought with a large enough effect; inconclusive = small, poorly fitted or top-dose-only effect, or another doubt; inactive = no such curve, though single readings can be large; an effect the other way counts as inactive or inconclusive. Unless noted, % is set by controls: 0 for no effect and ±100 for the full control effect.

Screening Cn1ccc2c(OCC(=O)Nc3ccc([N+](=O)[O-])cc3)cccc2c1=O returned TDP1 cell noCPT inconclusive and TDP1 cell CPT -29%.
For CCc1ccc(S(=O)(=O)/N=C2\C=C(Nc3cccc(C(=O)O)c3)C(=O)c3ccccc32)cc1 the results were TDP1 cell noCPT 16µM*, IL1B secr inh -101*, HT1080NT lethal 8.2µM*, TDP1 cell CPT 18µM* and HT1080 IDH1KD tx 7.3µM*.
Screening COc1ccc2nc(Nc3ccccc3)sc2c1 returned TDP1 cell noCPT inconclusive, IL1B secr inh -67*, HT1080NT lethal -18%, TDP1 cell CPT -1% and HT1080 IDH1KD tx -13%.
Screening Cc1ccc(NC(=O)COc2ccccc2C#N)cc1S(=O)(=O)N1CCCCCC1 returned TDP1 cell noCPT inconclusive, IL1B secr inh -2, HT1080NT lethal -6%, TDP1 cell CPT inconclusive and HT1080 IDH1KD tx -13%.
`CCN(CC)c1ccc(/C=N/NS(=O)(=O)c2ccc(C)c([N+](=O)[O-])c2)cc1` gave TDP1 cell noCPT inconclusive, IL1B secr inh -7, HT1080NT lethal -18%, TDP1 cell CPT -23% and HT1080 IDH1KD tx -14%.
`O=C(Cn1c(NCCCO)nc2ccccc21)c1ccc(Cl)cc1` gave TDP1 cell noCPT inconclusive, IL1B secr inh -11, HT1080NT lethal -5%, TDP1 cell CPT inconclusive and HT1080 IDH1KD tx -6%.
O=C(c1ccc2c3c(cccc13)C(=O)N(O)C2=O)N1CCCCC1 was read as TDP1 cell noCPT 7.3µM*, IL1B secr inh -11, HT1080NT lethal 7%, TDP1 cell CPT 8.2µM* and HT1080 IDH1KD tx 4%.
Screening CCC(=O)c1ccc(OCC(=O)OCC(=O)c2cc(C)n(CC3CCCO3)c2C)cc1 (centres undefined) returned TDP1 cell noCPT 8%, IL1B secr inh -2, HT1080NT lethal 3%, TDP1 cell CPT 2% and HT1080 IDH1KD tx 0%.
For CCOC(=O)c1c(C)[nH]c(N=Nc2ccc(C)cc2)c1C the results were TDP1 cell noCPT -26%, IL1B secr inh -15, HT1080NT lethal -21%, TDP1 cell CPT inconclusive and HT1080 IDH1KD tx -5%.
For Cc1ccccc1NCCNc1ccccc1C the results were TDP1 cell noCPT -1%, IL1B secr inh inconclusive, HT1080NT lethal 1%, TDP1 cell CPT 17% and HT1080 IDH1KD tx 11%.
CC1C(=O)N(Cc2cn(CC3CCCCC3)nn2)CCS(=O)(=O)N1Cc1ccc(-c2ccc(F)nc2)cc1 (centres undefined) was read as TDP1 cell noCPT -24%, IL1B secr inh 2, HT1080NT lethal -3%, TDP1 cell CPT inconclusive and HT1080 IDH1KD tx 1%.
`CC(c1ccccc1)N1C(=O)/C(=C/c2ccncc2)SC1=S` (centres undefined) gave TDP1 cell noCPT 23µM*, IL1B secr inh -50*, HT1080NT lethal inconclusive, TDP1 cell CPT inconclusive and HT1080 IDH1KD tx inconclusive.
Screening O=c1c(Cl)c(Cl)cnn1Cc1ccc(F)cc1 returned TDP1 cell noCPT 13µM*, IL1B secr inh -99*, HT1080NT lethal inconclusive, TDP1 cell CPT -112% and HT1080 IDH1KD tx inconclusive.
`Cn1c(=O)c2c(nc(NCCCO)n2Cc2cccc(C(F)(F)F)c2)n(C)c1=O` gave TDP1 cell noCPT 15µM*, IL1B secr inh 11, HT1080NT lethal 2%, TDP1 cell CPT 18µM* and HT1080 IDH1KD tx 0%.
Screening O=C1CCC(C(=O)Nc2ccc([N+](=O)[O-])cc2)N1 (centres undefined) returned TDP1 cell noCPT -17%, IL1B secr inh 5, HT1080NT lethal -7%, TDP1 cell CPT -7% and HT1080 IDH1KD tx 5%.
For CCOC(=O)C1CCCN(CCC(=O)Nc2cccc(Cl)c2C)C1 (centres undefined) the results were TDP1 cell noCPT 3%, IL1B secr inh -11, HT1080NT lethal -13%, TDP1 cell CPT inconclusive and HT1080 IDH1KD tx -2%.
For C[n+]1ccccc1N1CCN(c2ccccc2Cl)CC1 the results were TDP1 cell noCPT inconclusive, IL1B secr inh -3, HT1080NT lethal -3%, TDP1 cell CPT 23µM* and HT1080 IDH1KD tx -1%.
Screening CC(C)(C)OC(=O)C[C@@H]1C/C=C\C[C@H](CC(=O)N(CCO)Cc2ccccc2)C(=O)N[C@@H](Cc2ccccc2)COC1=O returned TDP1 cell noCPT inconclusive, IL1B secr inh -14, HT1080NT lethal 0%, TDP1 cell CPT inconclusive and HT1080 IDH1KD tx 11%.
Screening COc1cccc(NC(=O)CN(C)C(=O)c2cccc(S(=O)(=O)N3CC4(C)CC3CC(C)(C)C4)c2)c1 (centres undefined) returned TDP1 cell noCPT inconclusive, IL1B secr inh -18, HT1080NT lethal -17%, TDP1 cell CPT inconclusive and HT1080 IDH1KD tx inconclusive.
Cc1ccc(-c2cn3cccnc3n2)cc1NC(=O)c1ccc(Br)o1 was read as TDP1 cell noCPT -21%, IL1B secr inh inconclusive, HT1080NT lethal 3%[9.24 µM], TDP1 cell CPT -19% and HT1080 IDH1KD tx inconclusive.
For CCOc1cc(-c2nc(-c3ccc(Br)cc3)no2)cc(OCC)c1OCC the results were TDP1 cell noCPT -8% and TDP1 cell CPT -9%.
Screening Cc1ccc(C)c(N2CCN(C(C(=O)NC3CCCC3)c3ccco3)CC2)c1 (centres undefined) returned TDP1 cell noCPT 12µM*, IL1B secr inh -55*, HT1080NT lethal inconclusive, TDP1 cell CPT inconclusive and HT1080 IDH1KD tx inconclusive.
`O=c1[nH]c(/C(Cl)=C/c2cc(Cl)ccc2O)nc2cc(Cl)ccc12` gave TDP1 cell noCPT 13µM*, IL1B secr inh -105*, HT1080NT lethal -1%, TDP1 cell CPT 13µM* and HT1080 IDH1KD tx -2%.
`CCCc1cc(=O)oc2cc(C)cc(OCC(=O)Nc3ccc(CN4CCOCC4)cc3)c12` gave TDP1 cell noCPT 5.8µM*, IL1B secr inh 0, HT1080NT lethal inconclusive, TDP1 cell CPT 18µM* and HT1080 IDH1KD tx inconclusive.
COc1ccc(F)c(CN2CCN(CCc3ccccc3)C(CCO)C2)c1 (centres undefined) was read as TDP1 cell noCPT -14%, IL1B secr inh -2, HT1080NT lethal -5%, TDP1 cell CPT -13% and HT1080 IDH1KD tx -10%.
For CCc1ccccc1N(CC(=O)NC(C)C)C(=O)CCC(=O)Nc1nccs1 the results were TDP1 cell noCPT -3%, IL1B secr inh inconclusive, HT1080NT lethal 6%, TDP1 cell CPT -20% and HT1080 IDH1KD tx 1%.
For CCN1CCN(C(c2cc3cccc(C)c3[nH]c2=O)c2nnnn2Cc2ccccc2)CC1 (centres undefined) the results were TDP1 cell noCPT -21%, IL1B secr inh -3, HT1080NT lethal 6%, TDP1 cell CPT -30% and HT1080 IDH1KD tx 2%.
Screening O=C(CCCc1ccncc1)c1ccccc1 returned TDP1 cell noCPT -20%, IL1B secr inh 17, HT1080NT lethal 23%, TDP1 cell CPT -28% and HT1080 IDH1KD tx 21%.
